According to article PMC5540273 (PLoS ONE, 2017):

These compounds were tested on SNRK. Conditions: concentration: 1 μM, replicates: in singlicate; n = 1.
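Further: KINOMEscan kinase panel screen.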

In order of falling “%Inh” value:
1. COc1cccc(C2=C(Nc3ccc(Cl)c(C(=O)O)c3)C(=O)NC2=O)c1 [SB-390769]  100%
2. COc1ccc(-c2coc3ccc(-c4nnc(SCc5ccc(OC)c(C(F)(F)F)c5)o4)cc23)cc1  21%
3. O=C(Nc1cccc(-c2nn3ccccc3c2-c2ccnc(Nc3cccc(F)c3)n2)c1)c1c(F)ccc(F)c1Cl [GSK357952]  17%
4. COc1cccc(C(=O)Nc2cccc(Oc3ccc4nc(NC(=O)C5CC5)cn4n3)c2)c1  8%
5. Cl.NC(=O)c1cccc(Nc2nccc(Nc3ccc(Oc4c(Cl)cccc4Cl)c(Cl)c3)n2)c1 [GW659009]  5%
6. Cn1cc(-c2[nH]c3cc(NC(=O)[C@H](N)C4CCCCC4)cc4c3c2C=NNC4=O)cn1  1%
7. c1ccc(Oc2ccc(Nc3ccnc4cc(-c5ccc(CNCCN6CCOCC6)o5)ccc34)cc2)nc1 [GW567145]  0%
8. Cc1ccc(C)c(NC(=O)NC2CCN(c3ccnc(Nc4ccc(F)cc4)n3)C2)c1 (stereo not shown) [GSK1379720]  0%
9. O=C(Nc1n[nH]c2cc(-c3ccoc3)ccc12)C1CC1 [SB-738481]  0%
10. Cc1ccc(S(=O)(=O)Nc2ccc(Nc3nccc(Nc4cccc5[nH]ncc45)n3)cc2)cc1 [GSK581271]  0%
11. CN(C)Cc1ccc(-c2ccc3c(Nc4ccc(Oc5ccccn5)cc4)ccnc3c2)o1 [GW567148]  0%
12. Nc1ncc(-c2ccc3nccc(-c4ccncc4)c3c2)cc1S(=O)(=O)N1CCOCC1 [GSK1627798]  0%
13. CC(=O)Nc1nc2cnc(Nc3cc(NC(=O)c4cccc(C5(C#N)CC5)c4Cl)ccc3C)nc2s1  0%
14. Cl.Cl.NCC(NC(=O)c1cc(-c2ccccc2)c(-c2ccnc3[nH]ccc23)s1)c1ccccc1 (stereo not shown) [GSK1321561]  0%
15. O=c1[nH]cc(-c2ccc(N3CCOCC3)cc2)c2sc(-c3cn[nH]c3)cc12 [GSK2276055]  0%
16. Cn1cc(-c2ccc3c(c2)CCN3C(=O)Cc2cccc(F)c2)c2c(N)ncnc21 [GSK2603358]  0%
17. CN1CCN(CCCNc2nccc(-c3c(-c4ccc(F)cc4)nn4cc(C(F)(F)F)ccc34)n2)CC1 [GW621581]  0%
18. Cc1ccc(C(=O)Nc2ccc(Nc3ccnc4cc(-c5nccs5)ccc34)cc2O)cc1.Cl [GW494702]  0%
19. CC(C)(C)c1ccc2nccc(Nc3cccc(O)c3)c2c1 [GW856795]  0%
20. Nc1n[nH]c2cnc(-c3ccccc3)cc12 [SB-642124]  0%
21. CCc1ccc(-c2ccc3c(c2)-c2c(cnn2C)S(=O)(=O)N3C)cc1  0%
22. O=C(Nc1n[nH]c2nc(-c3ccc(O)cc3)ccc12)C1CC1 [SB-710363]  0%
23. CC(=O)N1CCN(c2ccc(Nc3nccc(-c4sc(C(C)C)nc4-c4cccc(NS(=O)(=O)c5cccc(Cl)c5)c4)n3)cn2)CC1 [GSK1660437]  0%
24. c1ccc(-c2n[nH]cc2Nc2ccnc3ccccc23)nc1 [GW694077]  0%
25. Oc1cc(Nc2ccnc3cc(I)ccc23)ccc1F [GW552771]  0%
26. COc1ccc(Nc2nccc(N3CCC(NC(=O)Nc4cccc(OC)c4)C3)n2)cc1 (stereo not shown) [GSK1379742]  0%
27. COc1cc(Nc2nccc(-c3c(-c4cccc(NC(=O)c5c(F)cccc5F)c4)nn4ccccc34)n2)cc(OC)c1OC [GSK323521]  0%
28. c1ccc(-c2cnc3nccnn23)cc1 [AH20685]  0%
29. C[C@@H](Oc1cc(-n2cnc3cc(-c4ccnc(NCCS(C)(=O)=O)c4)ccc32)sc1C(N)=O)c1ccccc1Cl [GSK907232]  0%
30. COc1cc(Nc2ncc3c(C)nc(-c4cc5ccccc5[nH]4)n3n2)cc(OC)c1OC [GW869516]  0%
31. Cl.c1ccc(-c2ccc3c(Nc4ccc5[nH]ncc5c4)ccnc3c2)nc1 [GW440137]  0%
32. Cl.c1ccc(-c2ccc3c(Nc4ccc5[nH]ccc5c4)ccnc3c2)nc1 [GW440138]  0%
33. O=C(Nc1ccccc1F)NC1CCN(c2ccnc(Nc3ccc(F)cc3)n2)CC1 [GSK1379800]  0%
34. Clc1ccc(-c2nn3ncccc3c2-c2ccnc(Nc3ccc4c(c3)OCCO4)n2)cc1 [GW829116]  0%
35. CC(C)c1nc(-c2cccc(NS(=O)(=O)c3c(F)cccc3F)c2F)c(-c2ccnc(Nc3ccc(N4CCOCC4)nc3)n2)s1 [GSK2008607]  0%
36. C[C@@H]1CC[C@@H](C(=O)Nc2ccccc2)CN1c1cc(-c2ccc3c(N)n[nH]c3c2)nc(N)n1 [GSK2286062]  0%
37. COc1ccc(CNC(=O)NC2CCN(c3ccnc(Nc4ccc(F)cc4)n3)CC2)cc1 [GSK1379788]  0%
